High-throughput results from PubChem BioAssay.
MEX-5 binding – C. elegans MEX-5 TCR-2 RNA binding activity; Q9XUB2; AID 1832; MEX-5/FITC-TCR2 RNA binding, fluorescence polarization; active compounds read low; 0.38% of 300,000 active; activity score (negative = inhibition of binding), % at 10 µM;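 active = inhibition past about -25% in most replicates, and total fluorescence under double the plate's negative control median, limit read from the data; inconclusive = replicates evenly split on the limit, or fluorescence at least double controls; inactive = too little inhibition in most replicates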;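 note: 0% = DMSO and -100% = 5 µM competing unlabeled TCR2 RNA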
GLD-1 TGE inh – GLD-1-TGE RNA interaction inhibition (C. elegans). Q17339. purified GLD-1 + fluorescein TGE RNA, fluorescence polarization. inhibition, % at 5.96 µM. 0.44% of 320,000 active. AID 2280;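 active = percent inhibition above a per-plate cutoff, the plate mean of test compounds plus 3 SD, cut at about 30% in these data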;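 note: 0% = DMSO wells with GLD-1 and probe and 100% = wells lacking GLD-1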
eLon inh – E. coli protease La inhibition; AID 602123; P0A9M0; purified E. coli Lon protease, fluorescence polarization; 0.42% of 360,000 active; inhibition, % at 7.94 µM; in the data active = inhibition above about 13%, passing the limit was not always enough;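 note: 0% = enzyme with probe and DMSO and 100% = no enzyme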
MCL1 BIM primary – MCL1-BIM-BH3 interaction inhibition (human); Q07820; AID 2057; 0.68% of 320,000 active; inhibition, % at 10.9 µM; GST-MCL1 / FITC-Bim-BH3 fluorescence polarization;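 active = inhibition above the mean inhibition of all tested compounds plus 3 SD, set per campaign, cut at about 40% in these data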;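 note: 0% = DMSO wells and 100% = unlabeled Bim-BH3 peptide control; higher means more loss of mP so more displacement of Bim peptide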
Target sequence (Q07820 whole entry, looked up): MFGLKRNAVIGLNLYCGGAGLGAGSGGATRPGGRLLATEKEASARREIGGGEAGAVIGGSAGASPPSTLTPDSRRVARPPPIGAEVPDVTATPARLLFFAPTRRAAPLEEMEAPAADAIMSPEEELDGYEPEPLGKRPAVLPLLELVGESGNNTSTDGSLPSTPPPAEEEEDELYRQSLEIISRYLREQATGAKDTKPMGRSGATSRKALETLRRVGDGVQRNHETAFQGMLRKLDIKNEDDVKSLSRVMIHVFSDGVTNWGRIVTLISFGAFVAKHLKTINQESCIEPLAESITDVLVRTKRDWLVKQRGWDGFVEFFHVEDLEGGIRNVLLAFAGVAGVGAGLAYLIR
EBV gp42 inh – EBV gp42 inhibition | Q1HVG2 | 0.42% of 220,000 active | inhibition, % (tested at 21.74 µM) | Fluorescence polarization binding assay, mP read-out; in the data active = inhibition above about 50%
Target sequence (Q1HVG2 whole entry, looked up): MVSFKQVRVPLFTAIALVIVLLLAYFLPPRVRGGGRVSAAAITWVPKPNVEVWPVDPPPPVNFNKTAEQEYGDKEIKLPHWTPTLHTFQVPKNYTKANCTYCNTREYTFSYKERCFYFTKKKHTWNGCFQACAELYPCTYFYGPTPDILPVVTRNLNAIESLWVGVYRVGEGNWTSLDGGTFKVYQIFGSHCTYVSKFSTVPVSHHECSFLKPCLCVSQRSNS
Bcl-xL primary – Bcl-xL (human) inhibition | Q07817 | GST-Bcl-xL / FITC-Bim BH3 peptide fluorescence polarization | inhibition, % at 10.9 µM | 0.7% of 320,000 active | AID 2129;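 active = inhibition above the mean of all tested compounds plus 3 SD, cutoff set per campaign, cut at about 30% in these data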;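 note: 0% = DMSO wells and 100% = unlabeled Bim-BH3 peptide competitor; inhibitors lower millipolarization by displacing the labeled peptide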
GLD-1 TGE cf – GLD-1 TGE RNA interaction inhibition, confirmation | inhibition, % at 5.96 µM | shares compounds with GLD-1 TGE inh | AID 2459 | 10% of 550 active | GLD-1/FL-TGE RNA fluorescence polarization, biochemical;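 active = average inhibition across triplicates above the hit cutoff set in the primary screen, cut at about 32% in these data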;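 note: 0% = GLD-1 with RNA probe and DMSO and 100% = wells lacking GLD-1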
* hit, by the source's call; ? = inconclusive; . = not tested or not shown. This is a sample that favours compounds with a hit; in the whole collection about 1.5% have one here.

SMILES	MEX-5 binding	GLD-1 TGE inh	eLon inh	MCL1 BIM primary	EBV gp42 inh	Bcl-xL primary	GLD-1 TGE cf
CCOc1ccc(NC(=O)CC2S/C(=N/N=C3CCCCCC3)NC2=O)cc1 (configuration not stated)	1	39*	-14	2	.	0	1
CCCCNC(=O)CCn1nc(-c2ccc(C)cc2)c2ccccc2c1=O	1	4	-5	8	.	2	.
COc1ccc2nc(N3CCC(O)CC3)c(C#N)cc2c1	-16	37*	0	38	46	42*	31*
O=C(Nc1cccc2ccccc12)c1ccccc1Cl	0	51*	-7	0	.	0	1
COc1cccc(NC(=O)C(C)SCc2ccccc2)c1 (configuration not stated)	1	3	-4	4	-3	9	.
CCc1nnc(NC(=O)CN2C(=O)N(C)C3(CCCCC3)C2=O)s1	.	4	-3	0	.	-1	.
CC(C)c1ccc(/C=N/n2nnnc2Nc2ccccc2)cc1	0	49*	-3	40	-4	43*	-10
COC(=O)N/N=C/c1cn(CCOc2cccc(OC)c2)c2ccccc12	-1	-2	-3	-11	.	-2	.
CC(C)N(Cc1nccn1C)C(=O)CC1C(=O)NCCN1Cc1ccc(F)c(F)c1 (configuration not stated)	-3	38*	16	26	.	25	2
COc1ccc(-c2cc(C(=O)OCC(=O)c3c(N)n(C)c(=O)n(C)c3=O)c3ccccc3n2)cc1	-4	-1	-9	3	-21	0	.
Cc1ccc(NC(=O)CN2C(=O)N/C(=C/c3ccc(C)o3)C2=O)cc1	-6	38*	7	31	-46	20	-70
Oc1ccc(/C=N\Nc2cc(N3CCOCC3)nc(N3CCOCC3)n2)c(O)c1	-8	3	7	8	-22	5	.
COc1ccccc1N1CCN(c2ccc3c(c2)S(=O)(=O)c2cccc(C(=O)NCc4ccc(F)cc4)c2C3=O)CC1	.	.	-1	.	.	.	.
C[C@@H]1CC(=O)[C@H]2CC(CO)=CCC[C@@H]2[C@@]1(C)CC/C(=C/CO)CO	.	80*	-11	0	.	4	3
CC(=O)CSc1nc2ccccc2o1	2	8	0	5	-16	1	.
N#CC1=C(N)Oc2c(oc(CO)cc2=O)C1c1ccccc1[N+](=O)[O-] (configuration not stated)	-10	37*	13	37	23	38*	26
Nc1c(NCCC2=CCCCC2)c(=O)[nH]c(=O)n1Cc1ccccc1	-50*	48*	7	41*	48	42*	-2
CC(=O)Nc1ccc(N2C(=O)c3cccc(NC(C)=O)c3C2=O)cc1	1	51*	-10	2	-18	2	0
CCOC(=O)C1=CN(CC2CCCCC2)CCC1=O	.	.	-3	.	.	.	.
COc1ccc(OC)c(NC(=O)c2cc3c(cc2Cl)N2CCCCCC2=NS3(=O)=O)c1	.	35*	-2	.	.	.	-8
CCOc1ccc(C(=O)n2cnnc2N)cc1	-1	35*	2	-8	-25	-1	4
Cc1cc2cc(CNC(=O)c3ccc(Br)o3)ccc2n1C	1	38*	4	36	15	29	10
CCc1ccc(OCC(O)Cn2c(N3CCCCC3)nc3c2c(=O)[nH]c(=O)n3C)cc1 (configuration not stated)	0	36*	-4	-1	.	3	-3
CCOc1ccc(CCNC(=O)COC(=O)c2ccc(Br)o2)cc1OCC	-2	-3	-6	-7	.	-5	.
CCN(CC(=O)Nc1ccc(OC)cc1)C(=O)Cc1coc2cc(C)c(C)cc12	.	17	-1	-8	.	1	.
SMILES	MEX-5 binding	GLD-1 TGE inh	eLon inh	MCL1 BIM primary	EBV gp42 inh	Bcl-xL primary	GLD-1 TGE cf
COc1ccc(C)cc1C1=CC(=O)C[C@H](c2ccc(F)cc2)C1	.	34*	-9	4	.	3	-5
N#Cc1c(NCCO)nc(NCc2ccccc2)c2c1CCN(Cc1ccccc1)C2	0	36*	.	50*	2	46*	6
CN(C)S(=O)(=O)c1cc(C(=O)Nc2ccccc2C(=O)NC2CC2)ccc1Cl	.	4	-9	-6	.	-7	.
CC1CCC(NC(=O)CSc2nnnn2C)CC1 (configuration not stated)	.	-7	-10	-2	.	-3	.
Oc1oc(-c2ccccc2)nc1/C=N/c1nccs1	-9	2	-9	2	-26	8	.
COc1ccc(Nc2nc3ccccc3nc2-n2nc(C)cc2C)cc1	-1	0	-8	0	1	-3	.
CC(=O)Nc1cccc2c1C(=O)N(c1ccccc1C)C2=O	-1	0	5	-2	-6	7	.
O=C(NCCOc1ccc(Cl)cc1)c1ccc2ccccc2n1	.	54*	-2	2	12	4	-4
O=C(NCc1nc2ccccc2[nH]1)C1=C[C@@H](C2CCCCC2)C[C@@H](OCCCCO)O1	3	85*	-1	0	-22	2	-1
O=C(Nc1ccc2nc(-c3ccco3)c(-c3ccco3)nc2c1)N1CCCCCC1	-11	41*	.	118*	78*	105*	27
CCN(CC)C(=O)N1CCN(C(=O)N2CCOCC2)CC1	-1	2	-6	2	-17	5	.
CCOC(=O)/C(C#N)=C1/C=CN(Cc2ccccc2)C=N1	-5	2	-3	5	-4	4	.
CCn1c(SCC(=O)NC2CCCC2)nnc1C(C)NC(=O)c1ccccc1Br (configuration not stated)	-1	0	-11	5	.	2	.
CCN1C=C(Cc2ccc(F)cc2)C2=C(C1)C(c1ccc(F)cc1)C(C#N)=C(N)O2 (configuration not stated)	-1	41*	-13	8	-14	10	5
Cc1cccnc1CNC(=O)C1(C)CCCN1CC(C)C (configuration not stated)	.	.	0	.	.	.	.
Cc1[nH]c2ccccc2c1C(=O)C(C)OC(=O)c1ccccc1NCCO (configuration not stated)	2	45*	0	-1	.	4	-1
C=CCOc1ccccc1CNc1cccc(F)c1	0	1	-8	0	-8	-1	.
O=[N+]([O-])c1cnccc1-n1nnc2ccccc21	.	.	0	.	.	.	.
COc1cc2c(cc1OC)C(c1ccc(-c3cc(Cl)ccc3Cl)o1)=NCC2	-1	-10	-6	-17	-15	-1	.
CC1CCN(c2oc(-c3ccc(F)cc3)nc2C#N)CC1	2	34*	11	11	.	2	-1
CC(=O)Nc1ccc(S(=O)(=O)N2CCN=C2SCc2ccc([N+](=O)[O-])cc2)cc1	1	12	-2	6	.	4	.
